This is a sample that favours compounds with a hit; in the whole collection about 9% have one here.
G9a inh: G9a (human) methyltransferase inhibition; Q96KQ7; G9a H3K9 monomethylation, AlphaScreen, 2 h; Potency, µM (highest dose often 102 µM), inactives show at the top dose activity, negative = inhibition, actives largely listed as inhibitors; 350,000 compounds, 8.8% hits; AID 504332; note: % is set by controls: 0 for no effect and ±100 for the full control effect; nearly all actives have a fitted effect of over 75% in size
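Methyltransferase reactions run at room temperature for 2 h (20 nM enzyme, 500 nM biotin-H3K9 peptide, 20 uM SAM) after a 15 min compound preincubation; product detected by AlphaScreen beads and anti-H3K9me1 antibody.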
HP1b chromo inh: HP1-beta chromodomain-methylated histone interaction inhibition | P83916 | AlphaScreen HP1-beta / biotin-H3K9me3 peptide binding | Potency, µM (doses to about 114 µM), inactives show top-dose activity change, negative = inhibition, most hits filed as inhibitors | 390,000 compounds, 0.56% hits | AID 540317; note: nearly all actives have a fitted effect of over 70% in size
Target sequence (P83916 whole entry, looked up): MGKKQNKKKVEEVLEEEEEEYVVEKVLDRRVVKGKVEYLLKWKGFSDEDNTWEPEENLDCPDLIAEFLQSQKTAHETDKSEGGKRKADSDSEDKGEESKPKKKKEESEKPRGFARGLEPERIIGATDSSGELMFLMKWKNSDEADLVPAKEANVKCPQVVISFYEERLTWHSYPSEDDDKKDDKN
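HP1-beta protein (50 nM final) preincubated 30 min at room temperature with biotinylated H3(1-18)K9me3 peptide (50 nM) in PBS pH 7.4, 0.01% Tween-20, then compound added for 30 min. AlphaScreen streptavidin donor/nickel chelate acceptor beads (10 ug/mL final), 30 min dark, luminescence read.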
JMJD2A Tudor: blocks the human JMJD2A Tudor domain. AlphaScreen JMJD2A-Tudor / H3K4me3 peptide binding. 390,000 compounds, 4.4% hits. Potency, µM (highest dose often 114 µM), for the others: top-dose activity change, negative = inhibition, most hits filed as inhibitors; note: % is set by controls: 0 for no effect and ±100 for the full control effect; nearly all actives have a fitted effect of over 50% in size
BAZ2B inh: blocks human BAZ2B | 360,000 compounds, 4.4% hits | AlphaScreen BAZ2B-H3K14Ac peptide displacement | Potency, µM (doses to about 114 µM), for inactives: top-dose activity change, negative = inhibition, actives largely listed as inhibitors; note: % is set by controls: 0 for no effect and ±100 for the full control effect; nearly all actives have a fitted effect of over 60% in size
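Compounds, titrated to a top concentration of 110 uM, were incubated 30 min at room temperature with preformed BAZ2B/acetyl-K14 H3 peptide complex (50 nM each). Proximity signal was measured by AlphaScreen after 20 min with beads.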
PLK1 PBD inh: inhibitors of human PLK1 polo-box domain binding | Plk1 PBD binding of FITC phosphopeptide, fluorescence polarization | 360,000 compounds, 2.8% hits | P53350 | AID 720504 | Potency, µM, without a hit: max response, negative = inhibition, most hits filed as inhibitors; note: series mostly up to about 57 µM; % is set by controls: 0 for no effect and ±100 for the full control effect; nearly all actives have a fitted effect of over 65% in size
Target sequence (P53350 whole entry, looked up, the tested form may be a part): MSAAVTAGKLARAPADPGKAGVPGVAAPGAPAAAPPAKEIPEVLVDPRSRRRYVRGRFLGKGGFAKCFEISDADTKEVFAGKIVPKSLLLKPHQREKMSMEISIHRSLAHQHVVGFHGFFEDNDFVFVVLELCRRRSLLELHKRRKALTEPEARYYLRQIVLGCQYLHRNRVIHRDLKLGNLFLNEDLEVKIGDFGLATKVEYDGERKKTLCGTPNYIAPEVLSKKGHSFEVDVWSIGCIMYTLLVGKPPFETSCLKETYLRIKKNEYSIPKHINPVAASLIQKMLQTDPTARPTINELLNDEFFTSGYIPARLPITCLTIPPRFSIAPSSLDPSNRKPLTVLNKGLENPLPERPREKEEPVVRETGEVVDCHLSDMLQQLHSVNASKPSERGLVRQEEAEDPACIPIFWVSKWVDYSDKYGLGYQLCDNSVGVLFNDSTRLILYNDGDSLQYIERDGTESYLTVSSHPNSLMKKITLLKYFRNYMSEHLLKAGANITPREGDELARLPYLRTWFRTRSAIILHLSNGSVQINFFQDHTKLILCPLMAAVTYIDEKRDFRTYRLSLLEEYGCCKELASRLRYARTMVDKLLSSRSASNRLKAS
ALOX12 inh: ALOX12 (human) lipoxygenase inhibition | P18054 | purified 12hLO, xylenol orange hydroperoxide absorbance | Potency, µM (titrated, usually from 108 µM), for the others: at the highest dose activity change, negative = inhibition, hits mostly inhibitors | 580,000 compounds, 1.1% hits | AID 1671190; note: % is set by controls: 0 for no effect and ±100 for the full control effect
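Hydroperoxide product was detected by ferrous iron/xylenol orange as the 573 to 405 nm absorbance ratio. Arachidonic acid at 40 uM (final) was turned over for 30 min at room temperature by 150 nM human 12hLO, pH 7.0 Hepes buffer, after 15 min compound preincubation.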
* = called active by the depositor; i = inactive; ? = inconclusive; nt = no result shown; [ ] = another dose, or the depositor's remark. Calls come from the whole dose curve; as a rule, active = well fitted curve in the direction sought with a large enough effect; inconclusive = small, poorly fitted or top-dose-only effect, or another doubt; inactive = no such curve, though single readings can be large; an effect the other way counts as inactive or inconclusive. Potency is the fitted concentration of half-maximal effect.

SMILES	G9a inh	HP1b chromo inh	JMJD2A Tudor	BAZ2B inh	PLK1 PBD inh	ALOX12 inh
CCC1C/C(=C\c2cc(OC)c(OC)cc2OC)C(=O)/C(=C/c2cc(OC)c(OC)cc2OC)C1 (stereo not given)	25.1µM*	?	17.8µM*	10µM*	22.6%	nt
CC(C)C[C@H]1CNC(=S)N1C[C@H]1CCCN1C[C@H](Cc1ccc(O)cc1)N1C[C@H](Cc2ccc(O)cc2)N(CCc2ccccc2)C1=S	nt	nt	nt	nt	-0.1%	44.7µM*
Cc1ccc(OCC(=O)NCCCNC(=O)c2ccncc2)cc1	31.6µM*	-3.8%	-17.7%	10.1%	-6.9%	6.6%
CN(C)c1ccc(CNC(=O)c2ccc(NC(=O)N3CCCCc4ccccc43)cc2)cc1	?	8.6%	35.5µM*	28.2µM*	nt	-10.9%
CCCC(=O)Nc1sc2c(c1C(=O)OC)C(C(=O)OC)CC2 (stereo not given)	-3.0%[59 µM]	11.1%	-11.5%	9.0%	-2.0%	0.0%
C=CCn1nc([N+](=O)[O-])nc1Sc1cccc2cccnc12	-20.1%	18.6%	-11.3%	-9.7%	7.52µM*	nt
C=CC[n+]1c(-c2ccc(OC)c(OC)c2)csc1NNC(=O)Nc1ccccc1	?	?	?	31.6µM*	0.6%	-10.4%
Cc1c(C(=O)N2CCCCC2)c(S(=O)(=O)N2CCC(C)CC2)c(C)n1C	-8.0%	-3.6%	?	-14.1%[57.1 µM]	21.2µM*	6.3%
O=C(CN1C(=O)NC2(CCCC2)C1=O)OCc1cc(=O)n2cc(Br)ccc2n1	?	?	50.1µM*	?	?	-26.2%
O=c1cc(O)n(-c2ccccc2F)c(=S)[nH]1	50.1µM*	-2.6%	-30.8%	-9.6%	2.4%	?
CCn1c(-c2nn(C)c(C)c2Cl)n[nH]c1=S	2.24µM*	37.7%	?	0.3%	-25.6%	-16.2%
COc1cccc(Nc2nnc(SCc3nc4ccccc4s3)s2)c1	10µM*	13.1%	-26.7%	-31.4%	1.6%	0.6%
CC(C)N(Cc1nccn1C)C(=O)c1cc(COc2ccc(F)cc2Cl)on1	41.5%	21.1%	-13.1%	-18.8%	3.3%	-5.9%
C=C1Cc2c(Cl)cc3[nH]c4c5c3c2[C@@]2(O)[C@@H]1C[C@@H]2C(C)(C)O[C@H]5[C@@H]1CC[C@@]2(O)[C@@]35O[C@@H]3[C@@H](O)[C@@H](C(=O)O)O[C@H]5CC[C@]2(C)[C@@]41C	23.9%[59 µM]	nt	nt	nt	nt	?
O=C(CSc1nnc(COc2ccc(Cl)cc2)o1)Nc1nccs1	nt	nt	nt	nt	-10.7%	0.4%
CCCCNC(=O)c1sc(=S)n2c1[nH]c(=O)c1ccc(C(=O)NCCc3ccc(OC)c(OC)c3)cc12	25.1µM*	-23.4%[57 µM]	-26.0%	?	?	nt
Cc1ccc(C(=O)O)cc1-c1ccc(C=O)o1	nt	nt	nt	nt	nt	3.3%
C=C(C)C(=O)Nc1cccc(C2=NOC3(C2)C[C@@H](C(N)=O)N(C(=O)c2ccc(OC)cc2)C3)c1 (stereo not given in full)	?	3.16µM*	2.82µM*	1.78µM*	9.47µM*	nt
COC(=O)c1ccc(OCC(=O)c2ccccc2OC)cc1	19.2%[12.7 µM]	32.8%	-2.3%	1.9%	3.0%	20µM*
O=C(Cn1cccc1-c1nc(-c2ccc(F)cc2)no1)N1CCN(c2ccc(F)cc2)CC1	nt	nt	nt	nt	nt	35.8%
COCc1[nH]nc2c1C(c1ccsc1)C(C#N)=C(N)O2 (stereo not given)	-65.5%	1.2%	-16.0%[57.1 µM]	11.9%	26.7µM*	0.0%
O=C(NOC(=O)c1ccccc1F)c1ccc(OC(F)F)cc1	-52.1%	21.6%	-12.5%	-9.3%	-18.9%	-13.9%
O=c1cc(-c2ccc(O)c(O)c2)oc2ccc3ccccc3c12	56.2µM*	-16.9%	-24.1%	?	-0.2%	?
Nc1c(N(Cc2ccco2)C(=O)COc2ccccc2Cl)c(=O)[nH]c(=O)n1Cc1ccccc1	?	41.8%	-6.8%	-0.2%	-6.1%	18.1%
O=C(NCC1CCCO1)c1ccc2c(=O)n(-c3ccccc3)c(=S)[nH]c2c1 (stereo not given)	-46.1%	38.9%	2.2%	nt	4.5%	-0.5%
SMILES	G9a inh	HP1b chromo inh	JMJD2A Tudor	BAZ2B inh	PLK1 PBD inh	ALOX12 inh
Cc1cc(SCc2ccccc2F)nc(=O)[nH]1	20.7%	48.5%	3.6%	?	-4.5%	36.8%
O=C(NNC(=O)c1ncc(Cl)c(Cl)c1Cl)c1ccc(F)cc1	nt	30.6%	-23.4%	-4.2%	-4.5%	nt
CCOc1ccccc1CNC(=O)c1ncoc1-c1cccs1	nt	nt	nt	nt	nt	1.2%
CC(C)(C)C1CCC2(CC1)NC(=S)N(c1ccccc1)N2 (stereo not given)	7.94µM*	46.2%	-8.8%	-32.7%	1.1%	-12.1%
CN(C)CCN(C(=O)c1ccc(S(=O)(=O)N2CCCC2)cc1)c1nc2ccc(Br)cc2s1	70.8µM*	34.8%	-24.1%	-17.5%	-1.7%	-17.2%
CC(C)NC(=O)C[C@@H]1CCNC[C@@H]1Cc1cc(CC2CCCCC2)on1	nt	nt	nt	nt	nt	3.3%[176 µM]
Cc1ccc(-c2noc(C3CCCN(S(=O)(=O)c4ccc(S(=O)(=O)N(C)C)cc4)C3)n2)o1 (stereo not given)	18.8%[59 µM]	0.7%	-22.7%	8.9%	-15.3%	-0.9%
O=C(Nc1ccccc1C(=O)N1CCN(Cc2ccccc2)CC1)c1ccccn1	14.1µM*	27.6%	?	-1.9%	-10.6%	3.2%
Cc1ccc(C(=O)NCCCNc2ccccc2[N+](=O)[O-])cc1	56.2µM*	0.7%	89.1µM*	?	3.1%	-16.1%
CCCc1sc(N/N=C/c2ccccn2)nc1-c1ccc(Br)cc1	-5.4%[59 µM]	5.8%	50.1µM*	-32.9%	-2.7%	-27.7%
CCN(CC(=O)Nc1ccc(OC)cc1)C(=O)CCc1nc2ccccc2c(=O)[nH]1	-11.7%[0.501 µM]	23.5%	-0.7%	-4.2%	-6.5%	-0.5%
COc1ccc(N2CCN(C(=O)CSc3nnc(-c4cc5ccccc5cc4O)n3C)CC2)cc1	16.8%	-3.5%	?	5.9%	-4.7%	0.0%
Cc1ccccc1C(=O)NNS(=O)(=O)c1ccc(F)cc1	nt	nt	nt	nt	-20.8%	0.4%
CC1Sc2ccc(S(=O)(=O)CCC(=O)NC3CCCCCCC3)cc2NC1=O (stereo not given)	nt	nt	nt	nt	nt	-19.3%
O=C(Nc1ccc(Cl)cn1)c1ccc(-c2cc(Cl)ccc2Cl)o1	0.7%	42.1%	6.6%	-1.1%	-7.5%	-9.6%
CC(C)c1ccc(NC(=O)C2CCN(c3cc(C(F)(F)F)ncn3)CC2)cc1	nt	nt	nt	nt	nt	16.5%
Cc1ccccc1N1CCN(Cc2cc3c(cc2[N+](=O)[O-])OCO3)CC1	nt	8.4%	-26.2%	?	0.8%	0.0%
COc1ccc(-c2oc3cccnc3c2C#CCO)cc1	50.1µM*	28.1%	-7.2%	-2.9%	-4.5%	nt
CC1CCCC(NC(=O)CC2Nc3ccccc3NC2=O)C1C (stereo not given)	-19.6%[0.501 µM]	-5.1%	-13.6%	-0.2%	-10.5%	213.3%
Cc1ccc2nc(-c3ccc(NC(=O)CNC4CC4)cc3)sc2c1	7.08µM*	-20.2%	?	44.7µM*	2.1%	-16.0%
CC1Sc2ccccc2N(Cc2ccc(OC(F)(F)F)cc2)C1=O (stereo not given)	nt	nt	nt	nt	-8.8%	10.8%
CC1(C)OC(c2ccccc2)=C/C(=C/C=N/NC(=O)c2ccncc2)O1	40.0%[12.7 µM]	2.9%	?	-33.9%	-8.2%	1.0%
Fc1ccc(-c2nc3c(Cl)cc(C(F)(F)F)cn3c2Cc2cccc(F)c2)cc1	nt	nt	nt	nt	-13.0%	?
O=C(NCc1cccc(C(F)(F)F)c1)C1CC(c2ccccc2F)=NO1 (stereo not given)	nt	57.7%	-4.9%	nt	0.7%	-4.1%

Bioassay records (PubChem)
